# From PubChem BioAssay
# Where “and” joins values, the source holds several entries; their conditions need not be identical. Identical values can stand only once. Some structures have more than one record in an assay (separate samples or runs), and their calls can disagree. Calls of active or inactive are those of the source.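 Rule for the calls, unless noted: active = inhibition at or above 50% relative to wild type and mutant plate controls; inactive = inhibition below 50%.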
# Assays:
# [1] = inhibitors of TNFa-induced NFkB p65 translocation, primary screen, imaging, HUVEC, MLSMR starter and 10KST1 sets (AID 438;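 active = inhibition above 20% together with a positive visual image hit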;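 note: compound added about 3h40 before a 20 min TNFalpha stimulation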;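 for inhibition: signal is the nuclear over cytoplasmic p65 intensity ratio per well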); conditions: HUVEC TNFa-induced p65 nuclear translocation; cell count: measured here: nuclei count (cytotoxicity indicator), at 2.08 µM; inhibition: at 2 µM, stronger effect = higher value, 0% TNFa-plus-vehicle, 100% no-TNFa wells
# [2] = reduction of polyQ htt aggregates in cells – imaging, exon1htt(103Q)mCFP cells, high-content imaging, primary screen (AID 483;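 active = visual image review flags a hit and inhibition of aggregation exceeds 20%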;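 note: compound exposure lasted 3 days before fixation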;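 for nuclei count: percent of the per-plate median nuclei count of sample wells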); conditions: exon1htt(103Q)mCFP cell line, aggregate imaging, at 2 µM; inhibition of aggregation: stronger effect = higher value; nuclei count: measured here: cell count, toxicity
# [3] = endothelial E-selectin expression blockers – imaging, HUVEC, immunofluorescence, MLSMR starter and 10KST1 sets, primary screen (AID 487;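 active = visually confirmed hit in the image check and inhibition above 20%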;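 for inhibition: signal is fraction of cell area covered by stained E-selectin grains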;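 for nuclei count: 100% = median nuclei count of all wells on the same plate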); conditions: HUVEC TNFalpha-induced E-selectin immunofluorescence imaging, at 2 µM; inhibition: stronger effect = higher value; nuclei count: measured here: cell number, toxicity
# [4] = Primary imaging screen for DUSP6 inhibitors that restore phospho-Erk in transfected HeLa cells, chemical complementation (AID 609;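 active = compounds giving at least 50% inhibition in the cell-based MKP-3 phosphatase rescue imaging test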;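 for inhibition: phospho-Erk level distribution per well compared with pooled transfected vehicle control wells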); conditions: HeLa MKP-3 transfected, phospho-Erk imaging KS statistic, at 10 µM, cells stimulated with TPA for 15 min
# [5] = target: Dual specificity protein phosphatase 6 (Homo sapiens) (UniProt Q16828); assay: as above; conditions: HeLa MKP-3 transfected, phospho-Erk imaging KS statistic; at 10 µM; stronger effect = higher value; cells stimulated with TPA for 15 min
# [6] = target: Voltage-gated potassium channel subunit beta-2 (Rattus norvegicus) (UniProt P62483); assay: inhibitors of rat Kvbeta2 reductase activity – biochemical, NADPH fluorescence, primary screen (AID 622;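 active = fluorescence slope higher than the sample average by over 3 SD, cut at about -0.22 in these data, passing the limit was not always enough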;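 note: slope of raw intensity against log time taken from 70 to 1610 s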); conditions: recombinant KvBeta, 4-cyanobenzaldehyde reduction, at 10 µM, stronger effect = higher value
# [7] = target: Voltage-gated potassium channel subunit beta-2 (Rattus norvegicus) (UniProt P62483); assay: enhancers of rat Kvbeta2 NADPH turnover – biochemical, NADPH fluorescence, primary screen (AID 623;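 active = NADPH fluorescence slope more negative than the mean of all samples by about 3 SD, 99.7% confidence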;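 note: fluorescence intensity change per second fitted from 20 to 320 s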); conditions: Recombinant KvBeta, NADPH fluorescence decrease slope, 10 min; at 10 µM; stronger effect = lower value
# [8] = target: Alpha-2C adrenergic receptor (Homo sapiens) (UniProt P18825); assay: compounds altering alpha2C-coupled GIRK flux – cell-based, HEK293 alpha2C/GIRK1/2, thallium flux, primary screen (AID 624;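 active = fluorescence slope after compound addition differing from the mean of all screened samples at 99.7% confidence, in either direction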;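 note: slope of fluorescence ratio to pre-addition baseline per second over 15 to 24 s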); conditions: thallium flux BTC fluorescence, at 10 µM, actives lie on both sides
# [9] = inhibitors of larval lipid processing in zebrafish, primary screen, whole organism, PED6 fluorescence, gall bladder and intestine (AID 686;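 active = a full or partial loss of lipid-probe fluorescence in the fish gall bladder, intestine or both, judged by eye; inactive = no fluorescence loss, or compound toxic to the fish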;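 note: larvae 5 to 7 days old with five fish per well; signal comes from phospholipase A2 cleavage of quenched PED6 carried via bile; overnight exposure to compound and PED6 before scoring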); conditions: Zebrafish larvae PED6 lipid processing, fluorescence scoring; screened at 20 µM (by protocol)
# [10] = loss of swimming-algae plug formation – whole organism, Chlamydomonas reinhardtii, WT vs cilia-less mutant, absorbance, 96-well, primary screen (AID 463189); conditions: Chlamydomonas reinhardtii gravitaxis, OD600 absorbance, 2 days; at 10 µM; stronger effect = higher value;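 note: 0% = wild type cc124 cells in DMSO and 100% = ciliumless bld1 mutant cells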
# [11] = blockers of RIG-like receptor reporter activation – cell-based, Sendai virus stimulus, luciferase, 10K MLSCN set, TLR/RLR signaling modifier project, primary screen (AID 602276;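 active = inhibition at or above 50% at 10 µM; inactive = inhibition below 50%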;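 note: firefly luciferase from ISG56 promoter only with Renilla not read in this screen; 0% = Sendai virus plus DMSO and 100% = medium plus DMSO without virus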); conditions: HEK293 RL24 IRF3 luciferase reporter, at 10 µM, stronger effect = higher value
# [12] = TLR3 IRF3 reporter activation blockers – cell-based, poly I:C stimulus, luciferase, 10K MLSCN set, primary screen (AID 602277;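 active = inhibition of the reporter signal at or above 50%; inactive = inhibition below 50%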); conditions: HEK293-TLR3 RL24 IRF3 luciferase reporter, at 10 µM, stronger effect = higher value
# [13] = target: Muscarinic acetylcholine receptor M4 (Homo sapiens) (UniProt P08173); assay: M4-linked GIRK flux change, two-sided – cell-based, HEK293 M4/GIRK, thallium flux, BTC-AM, M4 allosteric agonist project, primary screen (AID 625;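 active = fluorescence slope after compound addition differing from the mean of all tested samples at 99.7% confidence, mostly higher but some lower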;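 note: thallium influx through GIRK channels coupled to M4 in HEK293 cells with BTC-AM dye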); conditions: at 10 µM, actives lie on both sides
# [14] = measured here: cell density z-score
# [15] = measured here: nuclear c-Myc green intensity z-score
# [16] = measured here: nuclear pErk red intensity z-score, stronger effect = higher value
# Muscarinic acetylcholine receptor M4 (Homo sapiens), sequence (P08173 whole entry, looked up): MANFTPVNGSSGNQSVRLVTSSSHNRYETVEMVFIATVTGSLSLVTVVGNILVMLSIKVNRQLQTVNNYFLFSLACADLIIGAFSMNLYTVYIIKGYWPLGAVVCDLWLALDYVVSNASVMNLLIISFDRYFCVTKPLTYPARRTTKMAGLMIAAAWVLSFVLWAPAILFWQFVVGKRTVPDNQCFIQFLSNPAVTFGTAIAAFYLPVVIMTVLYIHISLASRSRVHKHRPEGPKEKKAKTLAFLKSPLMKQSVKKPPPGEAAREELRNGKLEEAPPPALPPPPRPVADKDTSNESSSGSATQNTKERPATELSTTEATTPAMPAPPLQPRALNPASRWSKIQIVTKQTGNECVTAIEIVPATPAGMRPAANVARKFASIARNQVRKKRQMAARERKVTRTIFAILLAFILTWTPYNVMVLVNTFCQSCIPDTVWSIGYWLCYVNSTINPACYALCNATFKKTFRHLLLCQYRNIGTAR
# Voltage-gated potassium channel subunit beta-2 (Rattus norvegicus), sequence (P62483 whole entry, looked up): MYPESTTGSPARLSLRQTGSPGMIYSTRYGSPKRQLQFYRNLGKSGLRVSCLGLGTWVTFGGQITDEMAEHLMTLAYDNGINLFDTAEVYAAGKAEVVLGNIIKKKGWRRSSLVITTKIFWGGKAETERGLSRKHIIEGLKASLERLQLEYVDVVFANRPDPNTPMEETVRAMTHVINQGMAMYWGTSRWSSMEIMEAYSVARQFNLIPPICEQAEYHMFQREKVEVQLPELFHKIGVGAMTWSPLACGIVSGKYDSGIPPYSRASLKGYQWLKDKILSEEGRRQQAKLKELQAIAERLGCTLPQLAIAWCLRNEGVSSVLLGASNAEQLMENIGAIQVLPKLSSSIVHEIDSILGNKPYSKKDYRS
# Alpha-2C adrenergic receptor (Homo sapiens), sequence (P18825 whole entry, looked up): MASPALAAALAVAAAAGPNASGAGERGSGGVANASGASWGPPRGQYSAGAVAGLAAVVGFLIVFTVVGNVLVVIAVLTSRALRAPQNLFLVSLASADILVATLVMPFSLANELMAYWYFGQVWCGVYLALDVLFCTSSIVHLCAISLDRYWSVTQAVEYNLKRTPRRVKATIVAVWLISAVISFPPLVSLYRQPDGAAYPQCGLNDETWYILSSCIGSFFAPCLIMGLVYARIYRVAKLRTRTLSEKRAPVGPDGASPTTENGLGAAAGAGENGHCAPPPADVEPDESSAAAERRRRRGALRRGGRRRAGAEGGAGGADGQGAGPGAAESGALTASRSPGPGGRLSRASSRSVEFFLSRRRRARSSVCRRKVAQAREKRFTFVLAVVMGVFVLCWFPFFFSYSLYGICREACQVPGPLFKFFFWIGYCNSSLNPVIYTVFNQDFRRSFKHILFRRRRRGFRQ
# Dual specificity protein phosphatase 6 (Homo sapiens), sequence (Q16828 whole entry, looked up): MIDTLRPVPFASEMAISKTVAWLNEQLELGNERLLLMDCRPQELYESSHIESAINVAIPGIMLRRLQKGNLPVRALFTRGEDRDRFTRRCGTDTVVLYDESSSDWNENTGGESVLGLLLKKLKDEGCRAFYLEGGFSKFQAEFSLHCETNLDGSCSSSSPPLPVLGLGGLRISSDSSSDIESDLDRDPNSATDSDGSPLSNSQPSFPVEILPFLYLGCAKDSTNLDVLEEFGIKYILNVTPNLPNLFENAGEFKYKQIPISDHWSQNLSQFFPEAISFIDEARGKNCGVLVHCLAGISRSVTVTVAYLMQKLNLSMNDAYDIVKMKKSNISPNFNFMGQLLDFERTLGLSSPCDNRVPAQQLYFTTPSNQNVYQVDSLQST
Compound,cell count [1],inhibition [1],inhibition of aggregation [2],nuclei count [2],inhibition [3],nuclei count [3],"z-score [4, 14]","z-score [4, 15]","z-score [4, 16]",inhibition [5],fluorescence slope [6],NADPH fluorescence slope [7],slope [8],outcome [9],inhibition [10],inhibition [11],inhibition [12],fluorescence slope [13]
CCOC(=O)CCC(=O)O[C@H]1[C@H](O[C@@H]2[C@@H](C)[C@H](O[C@H]3C[C@@](C)(OC)[C@@H](O)[C@H](C)O3)[C@@H](C)C(=O)O[C@H](CC)[C@@](C)(O)[C@H](O)[C@@H](C)C(=O)[C@H](C)C[C@@]2(C)O)O[C@H](C)C[C@@H]1N(C)C,569,-5.3% (inactive),0.8% (inactive),105%,-62.2% (inactive),115%,-0.734,-0.933,0.00972,-4.44% (inactive),-0.495 (inactive),-5.4e-05 (inactive),0.0056 (inactive),inactive,64.6% (active),20.3% (inactive),31.3% (inactive),
CC(NCCc1ccc(O)cc1)C(O)c1ccc(O)cc1 (configuration not stated),713,-4.6% (inactive),-2.5% (inactive),107%,-109% (inactive),123%,0.779,0.516,-1.29,1.48% (inactive),-0.474 (inactive),-9.7e-05 (inactive),0.00504 (inactive),inactive,4.91% (inactive),7.45% (inactive),39.2% (inactive),
Cc1c(Cl)cccc1Nc1ccccc1C(=O)O,612,-8.8% (inactive),17.9% (inactive),108%,-156% (inactive),129%,-0.93,-0.312,1.31,5.42% (inactive),-0.466 (inactive),-4.7e-06 (inactive),0.00655 (inactive),inactive,-6.31% (inactive),4.32% (inactive),19.5% (inactive),
CN1CCN(CCCN2c3ccccc3Sc3ccc(Cl)cc32)CC1,625,-0.8% (inactive),6.1% (inactive),98.7%,-67.5% (inactive),115%,0.0938,1.34,0.8,30.1% (inactive),-0.449 (inactive),1.3e-05 (inactive),0.00441 (inactive),inactive,96.7% (active) and 24.7% (inactive),17.3% (inactive),22.7% (inactive),
CCOC(=O)c1[nH]c2ccc(Br)cc2c1NC(=O)CCN1CCC(C(=O)OCC)CC1,566,-16.7% (inactive),2.2% (inactive),96.4%,-91.6% (inactive),130%,1.13,-1.08,0.103,-0.674% (inactive),-0.523 (inactive),-2.9e-05 (inactive),0.00522 (inactive),inactive,15.3% (inactive),7.83% (inactive),-1.42% (inactive),
CN1CCCN=C1COC(=O)C(O)(c1ccccc1)C1CCCCC1 (configuration not stated),703,-0.1% (inactive),15.9% (inactive),107%,-113% (inactive),127%,-0.149,-0.804,0.222,3.45% (inactive),-0.497 (inactive),-1.3e-05 (inactive),0.00478 (inactive),inactive,-8.88% (inactive),19.2% (inactive),50.5% (active),
O=[N+]([O-])c1cccc2cn[nH]c12,615,1.2% (inactive),15.8% (inactive),81.4%,-87% (inactive),116%,2.27,-1.27,-1.46,3.45% (inactive),-0.448 (inactive),-7.3e-05 (inactive),0.00537 (inactive),inactive,4.7% (inactive) and 1.19% (inactive),15.9% (inactive),50.4% (active),
Nc1ccc(S(=O)(=O)Nc2ccccn2)cc1,684,5.6% (inactive),15.6% (inactive),101%,-123% (inactive),131%,-1.05,-1.54,0.683,12.4% (inactive),-0.459 (inactive),-4.9e-05 (inactive),0.00448 (inactive),inactive,4.41% (inactive),12.4% (inactive),42.5% (inactive),
Cc1nc2ccccc2cc1O,395,-0.5% (inactive),21.5% (inactive),80.3%,-67% (inactive),103%,-0.53,-0.624,1.27,1.42% (inactive),-0.392 (inactive),-3.6e-05 (inactive),,inactive,53.3% (active),17.5% (inactive),27.8% (inactive),0.00432 (inactive)
CC(=O)C1=C(O)C(=O)N(c2ccc(C(=O)O)cc2)C1c1ccccc1 (configuration not stated),669,4.5% (inactive),10.3% (inactive),101%,-53.3% (inactive),112%,1.33,-0.568,-0.179,2.46% (inactive),-0.428 (inactive),-5.9e-06 (inactive),,inactive,-2.45% (inactive),16.8% (inactive),17.1% (inactive),0.00575 (inactive)
OCCNc1ncnc2c1c(-c1ccccc1)c(-c1ccccc1)n2Cc1ccco1,567,-6.9% (inactive),1.6% (inactive),114%,13.3% (inactive),91.6%,-1.86,-1.32,-1.52,-2.91% (inactive),-0.472 (inactive),-6.4e-05 (inactive),,inactive,46.8% (inactive),12.3% (inactive),-0.125% (inactive),0.0047 (inactive)
Cc1c(NC(=O)c2ccc(=O)oc2)c(=O)n(-c2ccccc2)n1C,553,-12.6% (inactive),1.2% (inactive),78.4%,-22.2% (inactive),119%,-1.01,0.226,0.431,3.42% (inactive),-0.249 (inactive),-7.6e-06 (inactive),,inactive,23.3% (inactive),22.3% (inactive),24.4% (inactive),0.00562 (inactive)
Cc1cc2c(c(=O)o1)C(Cc1ccccc1)C(C#N)=C(N)O2 (configuration not stated),706,-3.3% (inactive),-2.1% (inactive),80.9%,-45.5% (inactive),126%,-1.29,0.225,1.32,9.61% (inactive),-0.44 (inactive),-4.7e-05 (inactive),,inactive,9.12% (inactive),13.9% (inactive),19% (inactive),0.00523 (inactive)
O=C(OCCCN1CCCC1)C1(c2ccccc2)CCCC1,621,2.6% (inactive),-0.8% (inactive),80.3%,39.9% (inactive),126%,-0.268,-0.108,-0.136,1.04% (inactive),-0.456 (inactive),-5.5e-05 (inactive),,inactive,91.8% (active),-13.4% (inactive),-17.4% (inactive),0.00493 (inactive)
O=C(NCc1cccnc1)c1ccc(=O)oc1,649,-2% (inactive),-18.7% (inactive),103%,43% (inactive),110%,-0.741,1.41,-1.58,4.37% (inactive),-0.496 (inactive),-4.3e-05 (inactive),,inactive,18.7% (inactive),10.2% (inactive),11.5% (inactive),0.00411 (inactive)
Cn1c(=O)n(Cc2ccccc2)c(=O)c2c1nc(NCC1CCCO1)n2Cc1ccccc1 (configuration not stated),665,-8% (inactive),-1.5% (inactive),104%,-41.8% (inactive),102%,-3.11,0.807,-1.47,-5.95% (inactive),-0.509 (inactive),-0.000124 (inactive),,inactive,-18.5% (inactive),-5.28% (inactive),-6.2% (inactive),0.00514 (inactive)
CC(=O)c1c(OCC(=O)O)ccc2c(C)cc(=O)oc12,717,0.3% (inactive),10.5% (inactive),97.8%,-27.6% (inactive),126%,-0.71,0.597,-0.576,5.95% (inactive),-0.455 (inactive),-6.6e-05 (inactive),,inactive,19.8% (inactive),16.9% (inactive),17.3% (inactive),0.00563 (inactive)
CCC(NC(=O)Nc1cc(OC)c(OC)c(OC)c1)(C(F)(F)F)C(F)(F)F,545,3.4% (inactive),15.8% (inactive),97.5%,-82.9% (inactive),141%,-0.0203,1.89,0.038,1.9e-07% (inactive),-0.48 (inactive),-4e-05 (inactive),,inactive,8.7% (inactive),20% (inactive),24.9% (inactive),0.00495 (inactive)
COc1ccccc1N=Cc1nc(-c2ccccc2)oc1OC(C)=O,451,-8.2% (inactive),-25.8% (inactive),84.2%,-86.5% (inactive),132%,0.537,-1.18,0.127,13.2% (inactive),-0.347 (inactive),-5.8e-05 (inactive),,inactive,23% (inactive),18.8% (inactive),40.5% (inactive),0.00675 (inactive)
CCCCc1nc(NCCNC(=O)c2ccco2)c(C#N)c2c1CSC(C)(C)C2,552,-4.6% (inactive),-1% (inactive),95.2%,-75.5% (inactive),122%,0.34,-0.704,0.0149,9.07% (inactive),-0.478 (inactive),-5.7e-05 (inactive),,inactive,3.31% (inactive),1.84% (inactive),7.1% (inactive),0.00431 (inactive)
CCOC(=O)CC(C#N)c1cn(C)c2ccccc12 (configuration not stated),657,-0.6% (inactive),2.2% (inactive),104%,8.5% (inactive),135%,-1.04,0.465,0.369,-7.28% (inactive),-0.46 (inactive),-3.8e-05 (inactive),,inactive,13.1% (inactive),21.5% (inactive),28.2% (inactive),0.00661 (inactive)
